Test [1] in a line: antimalarial activity against Dd2 strain (AID 2302;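 active = growth inhibition above 50% at the single 2 µM test dose, taken to imply half-maximal potency below 2 µM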;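 note: 0% = DMSO untreated growth and 100% = chloroquine plus artemisinin killed control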). As to conditions: P. falciparum Dd2 in RBCs, LDH growth readout, 72 h; at 2 µM; hits give high values.
Test [2] in a line: HepG2 cytotoxicity, primary screen, cytotoxicity control for P. falciparum antimalarial project, cell-based, ATP luminescence (AID 2303;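 active = inhibition above 50%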;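 note: 0% = DMSO wells and 100% = digitonin-killed cells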). As to conditions: HepG2 viability, 24-48 h, at 10 µM, hits give high values.
The target in test [3] is L-lactate dehydrogenase (Plasmodium falciparum (isolate CDC / Honduras)) (UniProt Q27743). Description: PfLDH activity inhibition – cell lysate, 3D7 strain, counter-screen for P. falciparum growth inhibition project (AID 2304).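 Note: 0% = vehicle and 100% = reference inhibitor.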 The conditions noted are these: P. falciparum 3D7 crude extract, LDH APAD/NBT absorbance; at 2 µM; hits give high values. (Counterscreens check selectivity or assay interference.)
Sequence of L-lactate dehydrogenase (Plasmodium falciparum (isolate CDC / Honduras)) (Q27743 whole entry, looked up): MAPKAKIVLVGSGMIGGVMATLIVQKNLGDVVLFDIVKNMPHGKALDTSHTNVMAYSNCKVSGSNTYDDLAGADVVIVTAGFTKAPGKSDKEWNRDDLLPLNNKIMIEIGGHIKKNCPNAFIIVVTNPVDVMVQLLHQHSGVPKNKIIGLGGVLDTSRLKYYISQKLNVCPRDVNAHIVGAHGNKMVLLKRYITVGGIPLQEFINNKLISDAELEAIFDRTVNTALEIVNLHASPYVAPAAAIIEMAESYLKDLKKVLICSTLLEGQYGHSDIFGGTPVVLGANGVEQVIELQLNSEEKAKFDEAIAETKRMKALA

The nature of test [4]: inhibition of 3D7 malaria parasite growth – strain 3D7 (AID 2306).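 Note: 0% = DMSO wells and 100% = chloroquine plus artemisinin control wells.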 The conditions noted are these: P. falciparum 3D7 erythrocytic growth, LDH absorbance, 72 h; at 2 µM; hits give high values.
Test [5] has as its target Calcium-dependent protein kinase 1 (Plasmodium falciparum (isolate 3D7)) (UniProt P62344). Description: PfCDPK1 kinase inhibitors, biochemical, TCAMS library (AID 1159585; cut-off not given, nearly all actives have IC50 up to about 0.98 µM;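 note: inhibitors leave more ATP so luminescence rises with inhibition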). The conditions noted are these: recombinant PfCDPK1, Kinase-Glo ATP depletion luminescence. Background: In Kinase-Glo more light means more ATP remaining.
The target in test [6] is Plasmodium falciparum protein kinase 6 (PK6, PF3D7_1337100) (UniProt Q8IDW1). Description: PfPK6 kinase inhibitors, biochemical, TCAMS library (AID 1159586). The conditions noted are these: recombinant PfPK6, Kinase-Glo ATP depletion luminescence.
Sequence of Plasmodium falciparum protein kinase 6 (PK6, PF3D7_1337100) (Q8IDW1 1-305): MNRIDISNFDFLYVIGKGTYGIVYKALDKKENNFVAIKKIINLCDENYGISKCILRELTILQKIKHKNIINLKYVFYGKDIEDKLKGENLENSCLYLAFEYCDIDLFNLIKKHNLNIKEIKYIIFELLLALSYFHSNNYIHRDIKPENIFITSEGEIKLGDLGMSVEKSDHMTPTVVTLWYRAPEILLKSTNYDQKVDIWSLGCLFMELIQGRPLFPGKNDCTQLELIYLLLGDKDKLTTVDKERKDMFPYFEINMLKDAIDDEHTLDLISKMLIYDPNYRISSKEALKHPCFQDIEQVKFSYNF
For test [7], the target named is Protein kinase 7 (PK7), Plasmodium falciparum 3D7 (PF3D7_0213400) (UniProt Q7YTF7). In words: inhibition of Plasmodium PK7 catalytic activity – biochemical, TCAMS antimalarial set, Kinase-Glo luminescence (AID 1159587). As to conditions: recombinant PfPK7, Kinase-Glo ATP depletion luminescence.
Sequence of Protein kinase 7 (PK7), Plasmodium falciparum 3D7 (PF3D7_0213400) (Q7YTF7 1-343): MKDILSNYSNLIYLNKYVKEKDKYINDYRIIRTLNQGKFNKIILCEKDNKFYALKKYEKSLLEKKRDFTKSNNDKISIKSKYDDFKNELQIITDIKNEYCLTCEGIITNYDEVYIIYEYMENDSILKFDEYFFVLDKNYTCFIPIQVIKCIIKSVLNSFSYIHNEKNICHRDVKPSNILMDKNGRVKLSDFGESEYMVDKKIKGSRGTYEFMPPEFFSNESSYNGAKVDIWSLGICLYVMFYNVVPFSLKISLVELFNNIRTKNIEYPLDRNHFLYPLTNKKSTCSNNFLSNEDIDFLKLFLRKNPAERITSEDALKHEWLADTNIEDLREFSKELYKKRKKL
Test [8] addresses Calcium-dependent protein kinase 4 (Plasmodium falciparum (isolate 3D7)) (UniProt Q8IBS5). Description: PfCDPK4 kinase inhibitors, biochemical, TCAMS library (AID 1159588; cut-off not given, nearly all actives have IC50 up to about 0.91 µM). As to conditions: recombinant PfCDPK4, Kinase-Glo ATP depletion luminescence.

Unmarked numbers belong to inactive results. For some of these results: Potency and affinity values are given separately. The source made the active and inactive calls. Unless noted, the rule behind the calls is not given here.

Sequence of Calcium-dependent protein kinase 4 (Plasmodium falciparum (isolate 3D7)) (Q8IBS5 whole entry, looked up): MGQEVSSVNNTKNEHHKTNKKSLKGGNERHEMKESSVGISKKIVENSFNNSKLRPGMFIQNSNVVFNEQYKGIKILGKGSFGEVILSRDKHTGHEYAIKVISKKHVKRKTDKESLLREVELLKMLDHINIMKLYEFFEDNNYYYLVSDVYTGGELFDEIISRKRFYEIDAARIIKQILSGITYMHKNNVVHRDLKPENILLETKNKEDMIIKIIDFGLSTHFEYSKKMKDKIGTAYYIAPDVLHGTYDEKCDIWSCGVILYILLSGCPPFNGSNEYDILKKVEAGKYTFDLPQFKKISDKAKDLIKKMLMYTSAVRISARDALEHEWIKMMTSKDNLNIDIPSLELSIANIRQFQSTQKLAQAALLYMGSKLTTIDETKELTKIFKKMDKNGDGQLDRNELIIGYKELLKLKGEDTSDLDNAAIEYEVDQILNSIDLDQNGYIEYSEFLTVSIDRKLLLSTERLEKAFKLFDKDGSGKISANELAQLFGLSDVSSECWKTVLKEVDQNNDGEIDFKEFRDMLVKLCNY
Sequence of Calcium-dependent protein kinase 1 (Plasmodium falciparum (isolate 3D7)) (P62344 whole entry, looked up): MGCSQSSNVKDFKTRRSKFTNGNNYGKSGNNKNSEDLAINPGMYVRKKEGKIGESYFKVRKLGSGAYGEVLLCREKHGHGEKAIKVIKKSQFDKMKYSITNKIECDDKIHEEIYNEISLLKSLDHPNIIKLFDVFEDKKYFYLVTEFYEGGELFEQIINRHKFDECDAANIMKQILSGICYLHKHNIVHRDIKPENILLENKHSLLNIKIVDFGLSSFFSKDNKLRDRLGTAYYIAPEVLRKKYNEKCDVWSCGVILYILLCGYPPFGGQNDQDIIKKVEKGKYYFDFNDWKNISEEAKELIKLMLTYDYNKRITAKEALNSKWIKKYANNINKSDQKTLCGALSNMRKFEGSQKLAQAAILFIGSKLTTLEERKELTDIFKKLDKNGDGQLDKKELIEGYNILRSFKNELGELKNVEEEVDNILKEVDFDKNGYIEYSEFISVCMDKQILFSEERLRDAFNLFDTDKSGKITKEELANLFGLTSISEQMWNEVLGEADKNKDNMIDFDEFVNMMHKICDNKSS

For the compound `FC(F)(F)c1ccc2nc(-c3ccc(-c4cccc(CN5CCC(CCN6CCCCC6)CC5)c4)cc3)[nH]c2c1`, the figures for the growth inhibition in test [1] and in test [4] were 96% (active) and 101% (active), respectively. Also, the figures for the inhibition in test [2] and in test [3] were 100% (active) and -5%, respectively. Further, the outcome in test [5], in test [6], in test [7] and in test [8] was inactive.

Consider `O=C(Nc1cccc(CN2CCCN(Cc3ccc(O)cc3)CC2)c1)c1cc2ccccc2s1`, for which the growth inhibition was 90% (active) in test [1] and 100% (active) in test [4]. Moreover, the inhibition (in general, the change of the read-out against control, counted positive when it falls) is 27% in test [2] and -7% in test [3]. In addition, the outcome in test [5], in test [6], in test [7] and in test [8] was inactive.

As to `CCC[C@@H]([C@@H](CC1CCCCC1)C(=O)N[C@H](C(=O)Nc1nccs1)[C@@H](C)OCc1ccccc1)N(O)C=O`, the growth inhibition in test [1] is 99% (active); in test [4], 100% (active). Also, the inhibition in test [2] was 51% (active); in test [3], -3%. Further, the outcome in test [5], in test [6], in test [7] and in test [8] was inactive.

Regarding `CC[C@H](C)CNC(=O)c1cccc(-c2cccc(CN3CCC(N4CCCC4)CC3)c2)n1`, the growth inhibition was 86% (active) in test [1] and 101% (active) in test [4]. Also, the inhibition in test [2] is 9%; in test [3] it was 1%. Further, the result in test [5], in test [6], in test [7] and in test [8] was inactive.

As to `O=C(Nc1ccc(C(=O)Oc2ccc3ccccc3c2)cc1)N[C@@H](Cc1ccc(O)cc1)C(=O)NC1CCN(Cc2ccc(O)cc2)C1` (stereo not given in full), the values for the growth inhibition in test [1] and in test [4] were 1% and 86% (active), respectively. Also, the results for the inhibition in test [2] and in test [3] were 1% and -2%, respectively. Also, the outcome in test [5], in test [6], in test [7] and in test [8] was inactive.

Consider `O=C(/C=C/c1ccc(Cl)c(Cl)c1)NCCCCCN1CCC(CCNC(=O)C2(c3ccc(Cl)cc3)CC2)CC1`, for which the growth inhibition in test [1] was 16%; in test [4], 91% (active). The values for the inhibition in test [2] and in test [3] were 96% (active) and -3%, respectively. For the same compound, the outcome in test [5], in test [6], in test [7] and in test [8] was inactive.

Take `FC(F)(F)c1ccc2nc(-c3ccc(-c4ccc(CNCCN5CCNCC5)cc4)cc3)[nH]c2c1`: the growth inhibition in test [1] is 74% (active); in test [4], 92% (active). Moreover, the inhibition in test [2] was 13%; in test [3], -4%. The result in test [5], in test [6], in test [7] and in test [8] was inactive.

On to `Cc1cc(CNC(=O)[C@H](CC2CCCCC2)Nc2ccc(C#N)c3ccccc23)c(C(F)(F)F)o1`, for which the growth inhibition in test [1] was 55% (active); in test [4] it was 87% (active). The inhibition in test [2] is 13%; in test [3] it was 3%. In addition, the outcome in test [5], in test [6], in test [7] and in test [8] was inactive.

Consider `Cc1cccc(CNc2nc(C)cc(NCCC(=O)NCc3cccc(F)c3)n2)c1`, for which the values for the growth inhibition in test [1] and in test [4] were 13% and 84% (active), respectively. Besides, the results for the inhibition in test [2] and in test [3] were 23% and -1%, respectively. The result in test [5], in test [6], in test [7] and in test [8] was inactive.

Turning to `O=C(Nc1ccc2c(c1)CCC2)c1ccc(CN2CCCN(Cc3cccc(O)c3)CC2)cc1`, the growth inhibition in test [1] was 46%; in test [4], 88% (active). The inhibition in test [2] was 45%; in test [3], -1%. Further, the result in test [5], in test [6], in test [7] and in test [8] was inactive.

In the case of `CCOC(=O)c1[nH]c(-c2cccc(F)c2)nc1N`, the growth inhibition in test [1] was 2%; in test [4], 98% (active). Also, the values for the inhibition in test [2] and in test [3] were 0% and 9%, respectively. For the same compound, the outcome in test [5], in test [6], in test [7] and in test [8] was inactive.

For `COc1cc(OC)c2c(C)cc(NCCCN3CCOCC3)nc2c1`, the growth inhibition was 3% in test [1] and 99% (active) in test [4]. Moreover, the inhibition was 6% in test [2] and 0% in test [3]. In addition, the outcome in test [5], in test [6], in test [7] and in test [8] was inactive.

As to `COc1cc(NC(=O)C(c2ccc(Cl)cc2)C(C)C)cc(OC)c1` (stereo not given), the growth inhibition in test [1] is 98% (active); in test [4], 99% (active). Further, the inhibition in test [2] was 5%; in test [3], -3%. The outcome in test [5], in test [6], in test [7] and in test [8] was inactive.

`COCCN1CCC(NCC(C)(C)c2nc(-c3ccc(Cl)c(O)c3)c(-c3ccncc3)[nH]2)CC1`: the growth inhibition was 47% in test [1] and 102% (active) in test [4]. The inhibition in test [2] was -8%; in test [3], -2%. For the same compound, the outcome in test [5], in test [6], in test [7] and in test [8] was inactive.

`N[C@@H](Cc1ccc(O)cc1)C(=O)NC(c1ccccc1)c1c(O)ccc2ccccc12` (stereo not given in full): the growth inhibition in test [1] and in test [4] was 95% (active) in each case. The inhibition is 6% in test [2] and 2% in test [3]. The outcome in test [5], in test [6], in test [7] and in test [8] was inactive.

For `Cc1onc(-c2c(Cl)cccc2Cl)c1C(=O)N1CCc2cc3nccc(N4CCN5CCC[C@H]5C4)c3cc21`, the growth inhibition is 58% (active) in test [1] and 101% (active) in test [4]. The inhibition in test [2] is 3%; in test [3], -5%. In addition, the result in test [5], in test [6], in test [7] and in test [8] was inactive.

Consider `CCOC(=O)c1c(NC(=O)c2ccccc2)sc2c(O)c(CN(CC)CC)ccc12`, for which the growth inhibition in test [1] and in test [4] was 100% (active) in each case. Moreover, the inhibition in test [2] was 9%; in test [3], 4%. Moreover, the outcome in test [5], in test [6], in test [7] and in test [8] was inactive.

In the case of `COc1ccc(-c2nnc(Sc3ccc(C#N)c([N+](=O)[O-])c3)n2CC(C)C)cc1`, the figures for the growth inhibition in test [1] and in test [4] were 78% (active) and 97% (active), respectively. Besides, the inhibition was 3% in test [2] and 4% in test [3]. Also, the outcome in test [5], in test [6], in test [7] and in test [8] was inactive.

Turning to `CC(=O)Nc1ccc(C(=O)Nc2cccc(-c3ccc(-c4nc5ccccc5[nH]4)s3)c2)cn1`, the growth inhibition in test [1] is 91% (active); in test [4], 101% (active). For the same compound, the inhibition is 9% in test [2] and 2% in test [3]. Besides, the outcome in test [5], in test [6], in test [7] and in test [8] was inactive.

As to `O=C1OC2(CN1CC1CCN(Cc3ccc(O)c(Cl)c3)CC1)c1ccccc1-c1ccccc12`, the growth inhibition in test [1] is 96% (active); in test [4] it was 97% (active). Further, the inhibition in test [2] is 32%; in test [3], 0%. In addition, the result in test [5], in test [6], in test [7] and in test [8] was inactive.

Source of the values: PubChem BioAssay.
